Most compounds without a hit are left out; they make up all but 13% or so of the library.
Pf growth 96h: P. falciparum growth inhibition at 96 hour, primary screen for plastid delayed-death inhibitors. Potency, µM (doses to about 28.7 µM), without a hit: top-dose activity change, negative = inhibition, actives largely listed as inhibitors. P. falciparum luciferase reporter growth, 96 h. 320,000 compounds, 6.9% hits. AID 504834; further: potency means the concentration at half of the fitted maximal effect
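Parasite growth measured via integrated firefly luciferase reporter in P. falciparum. Infected erythrocytes at 2% hematocrit, 0.05% parasitemia final were treated 96 hours at 37 C under 5% CO2, and luminescence was read.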
HCV inh: inhibitors of hepatitis C virus infection | Huh7.5.1 HCVcc-Cre infection, luciferase reporter, 44 h | Potency, µM (doses to about 41.8 µM), for the others: at the highest dose activity change, negative = inhibition, usual class: inhibitors | 340,000 compounds, 3.4% hits; further: potency means the concentration at half of the fitted maximal effect
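After 44 h co-culture of compound, cells and HCVcc-Cre (~0.5 moi), substrate is added for 15 min at room temperature and luciferase measured over 15 sec. Cells were seeded at 1,000/well and pre-cultured 4 h.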
HCMV inh: inhibitors of human cytomegalovirus | HFF cells, HCMV-luciferase reporter, 72 h; stronger effect = lower value | activity change, negative = inhibition, % at 57.5 µM | 410,000 compounds, 4.5% hits; in the data active means activity change below about -60%; inconclusive means no clear call, values can overlap the other calls; inactive means above about -39%
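Compounds were evaluated in HFFs infected with an HCMV luciferase reporter virus (MOI 1 PFU/cell). Luciferase in lysates collected 72 h post infection served as the replication measure.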
Pf growth 48h: inhibits P. falciparum growth in the first generation, 48 h; P. falciparum luciferase growth in erythrocytes, 48 h; Potency, µM (highest dose often 28.7 µM), without a hit: at the highest dose activity change, negative = inhibition, usual class: inhibitors; 310,000 compounds, 5.9% hits; AID 504832; further: potency means the concentration at half of the fitted maximal effect
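Luciferase-expressing P. falciparum in infected erythrocytes (2% hematocrit, 0.1% parasitemia final) in RPMI 1640/0.5% Albumax were exposed to compound for 48 hours at 37 C, 5% CO2; growth read as luminescence.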
An asterisk follows results filed as active; ? = inconclusive; . = no result given. Unless noted, the call rests on the fitted dose curve; in most records, active means well fitted inhibition curve with a large enough effect; inconclusive means small, poorly fitted or top-dose-only effect, or another doubt; inactive means no such curve, though single readings can be large or run the other way. On the % scale 0 is the no-effect control and ±100 the full control effect.

SMILES	Pf growth 96h	HCV inh	HCMV inh	Pf growth 48h
CCCCN(CCCNC(=O)c1cc(Nc2cccc(SC)c2)nc2ccccc12)Cc1ccccc1	.	.	-99*	.
Cc1c(Cl)ccc2sc(N3CCN(C(=O)c4ccco4)CC3)nc12	.	.	43	.
Cc1ccc(Cl)cc1NC1=C/C(=N\S(=O)(=O)c2cccs2)c2ccccc2C1=O	0.15µM*	10µM*	-99*	.
CCOC(=O)N1CCN(S(=O)(=O)c2ccc(F)c(C(=O)Nc3cccc(Cl)c3C)c2)CC1	-17%	?	-12	12µM*
COc1ccccc1-c1c(C)c(C)nc(N)c1C#N	.	13%	-72*	0%
CCN(CC(=O)Nc1cccc(S(=O)(=O)N(C)c2ccccc2)c1)Cc1ccccc1	10µM*	?	-4	?
COc1ccc(-c2nnc(N3CCCCC3)c3ccccc23)cc1	?	17%	.	?
CCCCc1nn2c(=O)cc(COC(=O)CNC(=O)COc3ccc(C)cc3)nc2s1	.	.	1	.
Cc1ccc(NC(=O)C2CC(=O)N(c3ccc(OC(C)C)cc3)C2)cc1 (configuration not stated)	.	.	-21	.
Cc1cc(C)nc(SCC(=O)Nc2cccc(S(=O)(=O)N(C)C)c2)n1	?	-14%	36	-21%
CCOc1ccccc1NC(=O)c1cccc(NC(=O)c2ccco2)c1	.	3.2µM*	?	?
O=C(NCC1CCCCC1)C12CN(Cc3ccccc3)CC1C(c1cccc([N+](=O)[O-])c1)=NO2 (configuration not stated)	?	21%	36	1.7µM*
CCOC(=O)c1cnc2cc(C(F)(F)F)ccc2c1N1CCN(c2cccc(Cl)c2)CC1	.	.	14	.
CCOc1ccc(CCNC(=O)Cn2ncc3c(=O)oc4ccc(C)cc4c32)cc1	.	.	-2	.
CC1=C(C(=O)Nc2cc(C(=O)N3CCN(c4cccc(C)c4C)CC3)ccc2C)SCCO1	10µM*	11µM*	-37	-13%
Cc1ccccc1NC(=O)c1cccc(NC(=O)c2ccco2)c1	?	14%	16	31%
COc1ccc(CN(C)CC2CCCN(CCc3ccc(F)cc3)C2)c(OC)c1OC (configuration not stated)	16%	?	11	?
Cc1ccc(CNC(=O)Cn2ccn(-c3cccc(Cl)c3)c(=O)c2=O)cc1	.	.	-23	.
CCC(C)(C)NC(=O)C(c1ccc(C)cc1)N(CC1CCCO1)C(=O)CCC(=O)Nc1ccccn1 (configuration not stated)	12µM*	12%	?	?
CCCSc1ncc(Cl)c(C(=O)Nc2c(C(=O)c3ccc(F)cc3)oc3ccccc23)n1	.	.	-17	.
COc1ccc(C2(CNC(=O)/C=C\c3ccco3)CCCC2)cc1OC	?	-28%	-11	12µM*
CCOC(=O)c1cc2[nH]c3ccccc3c2[n+](-c2ccc([N+](=O)[O-])cc2)c1N	?	11%	-91*	3.7µM*
CC(=O)c1ccccc1NC(=O)COc1ccc(N(C)S(=O)(=O)c2ccc(C)c(C)c2)cc1	12µM*	?	21	10µM*
COCCN(C(=O)COC(=O)/C=C/c1ccco1)c1c(N)n(Cc2ccccc2)c(=O)[nH]c1=O	?	1%	12	-9%
Cc1ccc(S(=O)(=O)N2CCCCC2)cc1C(=O)N1CCN(c2ccccn2)CC1	-17%	-17%	7	10%
SMILES	Pf growth 96h	HCV inh	HCMV inh	Pf growth 48h
COc1ccc(N2CCN(c3oc(-c4ccc(COc5cccc(C)c5)o4)nc3C#N)CC2)cc1	.	.	-6	.
CCCCc1nn2c(=O)cc(COC(=O)c3cccc(NC(=O)CCc4ccccc4)c3)nc2s1	.	.	86	.
COc1ccc(NC(=O)c2nnn(Cc3nc(-c4cc(Br)ccc4OC)oc3C)c2C)cc1	.	.	7	.
O=C(CSc1nc2ccccc2c(=O)n1-c1ccc(F)cc1F)Nc1ccc2c(c1)CCC2	?	?	-72*	9.3µM*
CC(C)c1ccc(NC(=O)CN2C(=O)C3(SCC(=O)N3c3ccc(F)cc3)c3ccccc32)cc1 (configuration not stated)	.	.	-23	.
CCCCNC(=O)C1(C)CCN1C(=O)c1ccc(OC)c(F)c1 (configuration not stated)	.	.	16	.
COc1ccc(NC(=O)c2cc(C)nc3ccccc23)cc1S(=O)(=O)N1CCOCC1	.	?	26	.
C/C(=N\NC(=S)NCC(C)(C)C)c1cc(F)cc(F)c1O	?	5%	?	0.29µM*

From PubChem BioAssay
